# Measurements from the supplement of paper PMC10849652.
# Targets with a hit are over-represented here; the source holds about 8,800 in all. About 0.5% of all pairs of compound and target were hits. A number with no mark means an inactive call.
# Assays:
# Experiment in all cases: log2 fold change, soluble protein after heating vs DMSO (PISA); higher = thermal stabilisation; K562 lysate, 10 uM; active = over 0.2 and 3.5 SD of the protein, either way, in both replicates (recomputed)
# [1] = compound: C#Cc1cccc(Nc2ncnc3cc(OCCOC)c(OCCOC)cc23)c1 [erlotinib]
# Summary of the method: (§1)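 Following dounce homogenisation of K562 pellets in PBS pH 7.4 with 1 mM MgCl2, crude extract at 1 mg/mL protein was incubated for 30 min with 10 μM compound. Aliquots were then heated for 3 min over 48°C-58°C and pooled, NP-40 was added to 0.5% at 4°C, and soluble protein was recovered as the supernatant at 21,000xg for 90 min. Channel-sum-equalised TMTpro 16plex LC-MS/MS quantified this protein. Each value, from duplicates, is a log-two fold change in thermal stability relative to solvent controls.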
# [2] = compound: C/C(=N\NC(=O)C1=CC(=CC=C1)S(=O)(=O)N2CCOCC2)/C3=C(C=CC(=C3)Cl)O
# Summary of the method: as §1
# [3] = compound: C1=CC(=CC=C1C2=NC3=C(N2)C=C(C=C3)C(=O)N)OC4=CC=C(C=C4)Cl
# Summary of the method: as §1
# [4] = compound: C1=CC2=C(C=CC(=C2)/C=C\3/C(=O)NC(=NCC4=CC=CS4)S3)N=C1
# Summary of the method: as §1
# [5] = compound: C1=CC2=NC=CN=C2C=C1/C=C/3\C(=O)NC(=O)S3
# Summary of the method: as §1
# [6] = compound: C1=CC=C(C=C1)C2=NC(=C(N2)C3=CC=NC=C3)C4=CC(=C(C=C4)Cl)O
# Summary of the method: as §1
# [7] = compound: C1=CC=C2C(=C1)C3=NNC4=CC=CC(=C43)C2=O
# Summary of the method: as §1
# [8] = compound: C1CCN(C1)C(=O)NC2=CC=CC(=C2)NC3=NC=C(C(=N3)NCCC4=CN=CN4)Br
# Summary of the method: as §1
# [9] = compound: C1CN(CCC1(CC2=CC=C(C=C2)Cl)N)C3=NC=NC4=C3C=CN4
# Summary of the method: as §1
# [10] = compound: C1COCCN1CCN2C3=CC=CC=C3N=C2NC(=O)C4=CC(=CC=C4)[N+](=O)[O-] [IRAK-1-4 Inhibitor I]
# Summary of the method: as §1
# Chain of UniProt Q9Y5Z9 (Q9Y5Z9 whole entry, looked up): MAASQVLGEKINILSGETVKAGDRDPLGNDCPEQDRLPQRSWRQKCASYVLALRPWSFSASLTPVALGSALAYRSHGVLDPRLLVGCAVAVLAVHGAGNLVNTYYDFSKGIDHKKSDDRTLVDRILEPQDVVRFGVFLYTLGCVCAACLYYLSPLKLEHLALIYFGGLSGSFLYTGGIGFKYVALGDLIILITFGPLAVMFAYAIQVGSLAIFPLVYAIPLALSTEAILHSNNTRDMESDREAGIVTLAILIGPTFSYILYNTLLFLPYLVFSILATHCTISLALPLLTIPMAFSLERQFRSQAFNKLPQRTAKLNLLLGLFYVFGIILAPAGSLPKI
# Chain of UniProt P42167 (P42167 whole entry, looked up): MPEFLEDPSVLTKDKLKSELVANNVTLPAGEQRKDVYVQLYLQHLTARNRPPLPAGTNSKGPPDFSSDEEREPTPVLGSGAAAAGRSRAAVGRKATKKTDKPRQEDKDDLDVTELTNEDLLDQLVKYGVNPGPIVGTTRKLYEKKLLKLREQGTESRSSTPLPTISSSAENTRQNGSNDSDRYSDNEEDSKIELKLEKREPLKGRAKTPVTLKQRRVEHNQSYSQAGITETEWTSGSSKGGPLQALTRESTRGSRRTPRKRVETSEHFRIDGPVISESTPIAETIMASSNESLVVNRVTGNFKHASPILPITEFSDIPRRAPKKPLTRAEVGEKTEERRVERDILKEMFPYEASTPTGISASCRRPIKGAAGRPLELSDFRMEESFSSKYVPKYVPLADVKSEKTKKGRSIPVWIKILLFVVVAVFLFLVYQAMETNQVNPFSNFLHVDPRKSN
# Chain of UniProt P68363 (P68363 whole entry, looked up): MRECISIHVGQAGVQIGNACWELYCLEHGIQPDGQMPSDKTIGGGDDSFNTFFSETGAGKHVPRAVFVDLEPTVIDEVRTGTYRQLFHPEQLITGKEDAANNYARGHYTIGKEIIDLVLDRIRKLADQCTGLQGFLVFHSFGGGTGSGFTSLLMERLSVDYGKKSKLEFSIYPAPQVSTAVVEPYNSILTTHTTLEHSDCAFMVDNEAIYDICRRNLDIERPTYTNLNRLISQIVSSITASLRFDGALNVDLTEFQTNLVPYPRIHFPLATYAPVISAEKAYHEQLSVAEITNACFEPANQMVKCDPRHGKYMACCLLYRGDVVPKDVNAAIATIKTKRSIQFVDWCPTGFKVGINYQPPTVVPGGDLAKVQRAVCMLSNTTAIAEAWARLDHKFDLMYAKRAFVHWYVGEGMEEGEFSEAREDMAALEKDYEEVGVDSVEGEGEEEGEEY
# Chain of UniProt Q86SX3 (Q86SX3 whole entry, looked up): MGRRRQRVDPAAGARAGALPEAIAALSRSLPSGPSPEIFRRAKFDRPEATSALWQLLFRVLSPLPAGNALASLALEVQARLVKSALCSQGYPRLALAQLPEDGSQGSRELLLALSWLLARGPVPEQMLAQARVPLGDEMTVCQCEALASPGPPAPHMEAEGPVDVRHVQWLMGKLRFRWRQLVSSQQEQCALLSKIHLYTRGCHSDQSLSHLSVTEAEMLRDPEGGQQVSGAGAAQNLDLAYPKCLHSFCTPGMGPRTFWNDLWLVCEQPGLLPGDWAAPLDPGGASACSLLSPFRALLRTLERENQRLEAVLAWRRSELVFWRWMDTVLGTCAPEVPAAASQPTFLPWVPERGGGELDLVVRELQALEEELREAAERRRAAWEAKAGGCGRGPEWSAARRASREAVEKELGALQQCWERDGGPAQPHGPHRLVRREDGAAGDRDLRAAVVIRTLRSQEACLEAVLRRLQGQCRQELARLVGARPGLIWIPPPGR
# Chain of UniProt Q6P9G4 (Q6P9G4 whole entry, looked up): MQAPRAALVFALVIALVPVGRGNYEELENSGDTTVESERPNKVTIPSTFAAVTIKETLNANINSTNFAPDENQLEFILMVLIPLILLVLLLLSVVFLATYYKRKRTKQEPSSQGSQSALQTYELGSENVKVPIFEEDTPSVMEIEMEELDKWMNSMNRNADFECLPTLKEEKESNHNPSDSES
# Chain of UniProt Q6Q0C0 (Q6Q0C0 whole entry, looked up): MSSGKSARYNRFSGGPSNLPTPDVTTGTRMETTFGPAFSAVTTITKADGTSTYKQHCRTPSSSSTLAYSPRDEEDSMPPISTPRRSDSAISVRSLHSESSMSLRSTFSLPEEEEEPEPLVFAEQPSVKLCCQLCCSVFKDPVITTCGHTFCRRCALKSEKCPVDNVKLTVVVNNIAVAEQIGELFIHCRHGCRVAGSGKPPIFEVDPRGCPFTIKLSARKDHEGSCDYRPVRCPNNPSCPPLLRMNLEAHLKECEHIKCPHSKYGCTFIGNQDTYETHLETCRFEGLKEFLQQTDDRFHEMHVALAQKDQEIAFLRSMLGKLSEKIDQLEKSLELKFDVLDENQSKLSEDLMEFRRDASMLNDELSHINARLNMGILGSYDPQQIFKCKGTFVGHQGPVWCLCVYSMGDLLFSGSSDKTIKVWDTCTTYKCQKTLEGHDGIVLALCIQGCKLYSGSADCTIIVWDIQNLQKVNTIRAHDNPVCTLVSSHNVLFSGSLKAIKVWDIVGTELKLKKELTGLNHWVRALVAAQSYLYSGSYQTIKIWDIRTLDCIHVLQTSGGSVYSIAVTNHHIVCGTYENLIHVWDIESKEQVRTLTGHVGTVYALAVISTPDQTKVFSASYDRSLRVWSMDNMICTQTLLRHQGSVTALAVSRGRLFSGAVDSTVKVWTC
# Chain of UniProt Q24JP5 (Q24JP5 whole entry, looked up): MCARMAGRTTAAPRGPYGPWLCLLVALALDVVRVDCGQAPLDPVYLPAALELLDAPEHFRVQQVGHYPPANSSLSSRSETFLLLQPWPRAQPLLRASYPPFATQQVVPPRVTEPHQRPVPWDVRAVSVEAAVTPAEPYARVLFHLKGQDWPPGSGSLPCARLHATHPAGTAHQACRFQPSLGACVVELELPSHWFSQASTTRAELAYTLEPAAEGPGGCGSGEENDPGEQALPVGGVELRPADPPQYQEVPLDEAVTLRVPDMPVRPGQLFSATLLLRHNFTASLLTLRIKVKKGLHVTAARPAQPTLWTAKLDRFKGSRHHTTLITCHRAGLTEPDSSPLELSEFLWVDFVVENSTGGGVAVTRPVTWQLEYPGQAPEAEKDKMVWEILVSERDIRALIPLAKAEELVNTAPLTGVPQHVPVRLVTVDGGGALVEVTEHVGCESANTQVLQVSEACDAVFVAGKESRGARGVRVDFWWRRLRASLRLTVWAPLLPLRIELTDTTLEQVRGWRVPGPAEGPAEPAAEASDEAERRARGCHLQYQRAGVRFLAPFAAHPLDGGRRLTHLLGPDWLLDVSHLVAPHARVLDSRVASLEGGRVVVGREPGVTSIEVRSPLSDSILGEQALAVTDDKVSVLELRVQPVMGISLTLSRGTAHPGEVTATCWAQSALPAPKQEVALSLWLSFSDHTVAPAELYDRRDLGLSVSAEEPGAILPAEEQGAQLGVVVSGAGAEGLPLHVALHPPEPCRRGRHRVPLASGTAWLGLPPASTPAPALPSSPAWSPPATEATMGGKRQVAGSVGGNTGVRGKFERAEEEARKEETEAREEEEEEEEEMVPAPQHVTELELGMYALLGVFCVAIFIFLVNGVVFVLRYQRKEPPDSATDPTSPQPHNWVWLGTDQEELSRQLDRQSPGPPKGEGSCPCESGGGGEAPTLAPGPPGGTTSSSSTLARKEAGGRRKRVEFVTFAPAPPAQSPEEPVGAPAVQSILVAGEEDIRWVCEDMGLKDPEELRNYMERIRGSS
# Chain of UniProt P06753 (P06753 whole entry, looked up): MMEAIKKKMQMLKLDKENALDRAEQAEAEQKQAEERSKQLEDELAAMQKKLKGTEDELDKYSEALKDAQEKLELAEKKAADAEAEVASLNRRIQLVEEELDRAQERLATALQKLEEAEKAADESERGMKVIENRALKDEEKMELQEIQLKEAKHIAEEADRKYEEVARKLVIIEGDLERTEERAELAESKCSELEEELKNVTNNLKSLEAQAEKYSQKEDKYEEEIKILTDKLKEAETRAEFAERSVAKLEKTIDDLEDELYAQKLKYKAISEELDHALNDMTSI
# Chain of UniProt Q96BS2 (Q96BS2 whole entry, looked up): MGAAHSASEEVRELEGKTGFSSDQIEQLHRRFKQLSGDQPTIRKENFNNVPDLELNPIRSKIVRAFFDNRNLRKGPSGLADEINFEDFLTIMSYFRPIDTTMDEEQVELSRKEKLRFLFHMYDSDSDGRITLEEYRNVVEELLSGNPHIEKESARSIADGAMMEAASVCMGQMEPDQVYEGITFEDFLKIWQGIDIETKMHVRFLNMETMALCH
# Chain of UniProt Q04726 (Q04726 whole entry, looked up): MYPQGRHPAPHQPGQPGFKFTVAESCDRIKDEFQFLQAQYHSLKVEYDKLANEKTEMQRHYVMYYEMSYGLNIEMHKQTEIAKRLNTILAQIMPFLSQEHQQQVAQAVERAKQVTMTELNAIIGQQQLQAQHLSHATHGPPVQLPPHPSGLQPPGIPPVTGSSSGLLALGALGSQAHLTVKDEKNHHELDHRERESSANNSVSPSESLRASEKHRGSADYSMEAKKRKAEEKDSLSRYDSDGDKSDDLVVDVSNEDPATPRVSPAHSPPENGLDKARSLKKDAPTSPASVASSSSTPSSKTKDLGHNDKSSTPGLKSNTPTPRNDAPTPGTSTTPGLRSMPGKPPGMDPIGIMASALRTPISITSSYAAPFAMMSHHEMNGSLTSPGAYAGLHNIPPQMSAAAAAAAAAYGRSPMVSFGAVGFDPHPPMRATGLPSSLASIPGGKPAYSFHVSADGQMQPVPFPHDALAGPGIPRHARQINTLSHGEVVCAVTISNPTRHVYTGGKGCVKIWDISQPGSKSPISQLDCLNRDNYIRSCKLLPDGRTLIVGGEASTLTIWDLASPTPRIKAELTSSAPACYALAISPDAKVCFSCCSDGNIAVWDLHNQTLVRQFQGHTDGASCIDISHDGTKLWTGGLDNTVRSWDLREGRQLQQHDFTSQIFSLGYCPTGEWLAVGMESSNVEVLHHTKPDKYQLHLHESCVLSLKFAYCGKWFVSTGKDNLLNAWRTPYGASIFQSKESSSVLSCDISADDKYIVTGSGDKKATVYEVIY
# Chain of UniProt P62328 (P62328 whole entry, looked up): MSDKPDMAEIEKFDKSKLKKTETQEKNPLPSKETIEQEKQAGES
Target,log2 fold change [1],log2 fold change [2],log2 fold change [3],log2 fold change [4],log2 fold change [5],log2 fold change [6],log2 fold change [7],log2 fold change [8],log2 fold change [9],log2 fold change [10]
TNPO3 (UniProt Q9Y5L0),0.022,0.001,-0.019,-0.018,0.019,-0.008,0,0.018,0.017,0.021
THEMIS2 (UniProt Q5TEJ8),-0.035,0.006,0.004,0.036,0.031,-0.041,-0.024,-0.02,0.042,0.031
TMEM14C (UniProt Q9P0S9),0.027,-0.201,0.046,-0.011,-0.039,0.022,0.063,-0.177,-0.042,0.064
TUBA1B (UniProt P68363),0.031,-0.022,0.009,-0.018,0.006,-0.013,-0.018,0.009,0.02,0.022
TMEM164 (UniProt Q5U3C3),0.067,-0.141,-0.009,-0.093,0.104,-0.056,-0.211,-0.057,0.153,0.094
TRIM65 (UniProt Q6PJ69),0.047,-0.072,-0.008,0.021,-0.005,-0.044,-0.054,0.026,0.007,-0.025
TEX30 (UniProt Q5JUR7),-0.012,-0.106,-0.112,0.03,0.046,-0.009,-0.065,-0.034,-0.007,-0.031
TESC (UniProt Q96BS2),-0.043,0.042,0.03,0.074,-0.042,-0.006,0.036,0.003,0.04,-0.003
UCHL5 (UniProt Q5LJA9),-0.052,0.084,0.005,-0.024,-0.032,0.016,-0.045,0.035,0.006,0.054
TRIM3 (UniProt O75382),0.129,0.2,-0.909 (active),0.098,–,–,0.012,0,-0.265,–
TEDC1 (UniProt Q86SX3),0.05,–,0.057,–,–,0.05,–,-0.127,-0.048,-0.06
UBAP2L (UniProt F8W726),–,-0.074,–,0.048,–,–,0.168,–,–,–
TNIK (UniProt C9J338),0.067,-0.048,0.067,-0.071,-0.064,–,-0.112,-0.101,0.064,–
TRAF7 (UniProt Q6Q0C0),–,0.006,–,-0.042,–,-0.026,-0.151,-0.05,0.116,-0.047
UBIAD1 (UniProt Q9Y5Z9),0.013,0.16,-0.128,0.092,–,0.249,0.46 (active),0.023,0.057,-0.042
UBR4 isoform 4 (UniProt Q5T4S7),0.121,-0.209,-0.073,-0.071,–,0.136,0.016,0.119,-0.094,0.097
TUBA4A (UniProt C9JQ00),–,–,–,–,-0.18,–,–,–,–,–
TENM4 (UniProt Q6N022),–,–,–,–,-0.334,–,–,–,–,–

Target,log2 fold change [1],log2 fold change [2],log2 fold change [3],log2 fold change [4],log2 fold change [5],log2 fold change [6],log2 fold change [7],log2 fold change [8],log2 fold change [9],log2 fold change [10]
TMC1 (UniProt Q8TDI8),-0.028,-0.001,-0.007,0.013,–,-0.072,-0.071,-0.148,-0.081,0.099
TMSB4X (UniProt P62328),0.079,–,0.084,–,-0.031,0.002,–,0.018,0.085,-0.083
TGFBR1 isoform 2 (UniProt P36897),0.042,–,-0.069,–,–,–,–,0.14,-0.102,–
TM2D3 (UniProt Q9BRN9),0.104,–,-0.083,–,-0.068,0.205,–,0.153,0.088,0.148
TMEM154 (UniProt Q6P9G4),–,–,–,–,–,0.01,–,-0.096,0.108,0.019
TMPO isoform 2 (UniProt P42167),–,-0.053,–,0.044,0.143,–,-0.121,0.163,0.038,–
U2AF1L5 (UniProt P0DN76),-0.029,–,0.044,–,–,-0.066,–,0.109,-0.107,0.132
TLE3 isoform 5 (UniProt Q04726),0.036,–,-0.068,–,0.237,0.06,–,-0.068,0.01,-0.021
TUBGCP5 (UniProt Q96RT8),–,0.001,–,-0.026,0.024,0.013,0.01,-0.003,-0.043,-0.034
TUBB4A (UniProt P04350),0.036,–,0.015,–,-0.016,-0.066,–,0.017,-0.001,0.086
TMEM132A isoform 2 (UniProt Q24JP5),-0.031,–,-0.009,–,–,-0.064,–,0.042,0.068,0.101
UCP2 (UniProt P55851),–,0.217,–,-0.114,–,0.011,-0.025,–,–,-0.026
TNKS (UniProt O95271),0.064,-0.024,-0.036,-0.005,–,0.052,-0.01,-0.061,-0.02,-0.073
TASP1 (UniProt Q9H6P5),-0.013,–,-0.017,–,-0.102,-0.022,–,-0.062,0.092,0.055
UBN1 (UniProt Q9NPG3),–,0.032,–,-0.056,–,–,0.051,0,-0.023,–
TFPI isoform 2 (UniProt P10646),–,0.01,–,0.113,–,–,-0.171,–,–,–
TPM3 isoform 3 (UniProt P06753),-0.074,-0.007,-0.076,-0.006,–,-0.033,0.08,0.084,-0.068,-0.016
TCF20 (UniProt Q9UGU0),-0.04,–,-0.001,–,0.039,–,–,–,–,–
